98 compounds from ChEMBL document CHEMBL1201862, “PubChem BioAssay data set” (2004) can be followed below.

Among all 400,000 compounds or so, about 2,100 (0.53%) were called active. Not shown: some 14% with an inconclusive outcome. The rule behind the calls is not given here. The sample as a whole holds a higher share of actives than the screen did.

For this assay, the target named is Ataxin-2 (Homo sapiens) (UniProt Q99700). The experiment in a line: qHTS for Inhibitors of ATXN expression. The format is functional.
Sequence of Ataxin-2 (Homo sapiens) (Q99700 whole entry): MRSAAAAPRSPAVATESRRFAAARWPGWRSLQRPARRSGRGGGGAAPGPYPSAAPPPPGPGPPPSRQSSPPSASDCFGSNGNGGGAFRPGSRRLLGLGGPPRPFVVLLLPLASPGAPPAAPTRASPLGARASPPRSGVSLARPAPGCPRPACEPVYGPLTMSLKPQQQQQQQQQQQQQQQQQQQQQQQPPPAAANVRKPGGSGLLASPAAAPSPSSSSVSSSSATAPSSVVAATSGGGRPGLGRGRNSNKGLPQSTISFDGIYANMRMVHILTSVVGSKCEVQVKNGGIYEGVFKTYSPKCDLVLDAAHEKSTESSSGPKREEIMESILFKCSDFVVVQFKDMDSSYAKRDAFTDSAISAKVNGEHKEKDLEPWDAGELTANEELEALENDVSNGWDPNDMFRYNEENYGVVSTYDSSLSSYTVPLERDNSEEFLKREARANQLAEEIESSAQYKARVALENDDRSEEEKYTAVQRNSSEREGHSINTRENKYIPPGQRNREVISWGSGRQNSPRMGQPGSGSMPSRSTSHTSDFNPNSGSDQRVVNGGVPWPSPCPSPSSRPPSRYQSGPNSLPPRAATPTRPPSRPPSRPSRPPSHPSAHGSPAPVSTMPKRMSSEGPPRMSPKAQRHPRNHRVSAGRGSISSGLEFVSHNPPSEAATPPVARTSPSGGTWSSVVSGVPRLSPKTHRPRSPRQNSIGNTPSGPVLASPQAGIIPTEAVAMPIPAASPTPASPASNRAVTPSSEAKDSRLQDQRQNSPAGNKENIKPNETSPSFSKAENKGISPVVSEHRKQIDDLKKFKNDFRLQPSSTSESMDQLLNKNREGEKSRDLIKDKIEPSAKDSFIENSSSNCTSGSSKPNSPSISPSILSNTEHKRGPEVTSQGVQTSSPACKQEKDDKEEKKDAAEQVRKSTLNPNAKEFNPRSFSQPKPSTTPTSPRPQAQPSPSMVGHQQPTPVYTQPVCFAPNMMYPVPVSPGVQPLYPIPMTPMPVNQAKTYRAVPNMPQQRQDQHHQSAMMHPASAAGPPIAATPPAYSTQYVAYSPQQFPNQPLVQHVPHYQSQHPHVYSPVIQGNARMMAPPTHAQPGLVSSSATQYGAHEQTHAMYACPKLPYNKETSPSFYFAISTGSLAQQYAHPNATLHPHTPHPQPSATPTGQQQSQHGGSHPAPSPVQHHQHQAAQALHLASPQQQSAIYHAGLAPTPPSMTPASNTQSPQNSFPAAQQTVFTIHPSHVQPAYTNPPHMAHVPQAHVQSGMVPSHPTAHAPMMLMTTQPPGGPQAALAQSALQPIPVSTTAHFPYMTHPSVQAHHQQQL
Regarding `CCCCn1c(N)c(N(CCC(C)C)C(=O)c2ccc(-c3ccc([N+](=O)[O-])cc3)o2)c(=O)[nH]c1=O`, the Potency was 20 µM (active). Then `Cc1ccccc1-n1c2nc(=O)n(C)c(=O)c-2cc2ccccc21`, with “inactive”; and `O=C(/C=C/c1cn(CC(O)CN2CCc3ccccc32)c2ccccc12)c1ccc(Br)cc1` (stereo not drawn), with “inactive”.

In the case of `CC(=O)Nc1ccc(C2CC(c3ccc(Cl)cc3)=NN2c2ccccc2)cc1` (stereo not drawn), the Potency result was “inactive”.

For `CC[C@@H]1CC=C[C@H]2[C@H]1C(=O)N(Cc1ccccc1)[C@H]2c1ccoc1`, the Potency is 35.5 µM (active). Then `CCc1cc(=O)oc2c(C)c(O)c(CN3CCCCC3)cc12`, with “inactive”; and `Cc1cccc(N2C(=O)c3ccccc3C2=O)n1`, with “inactive”. For the compound `CC(C)OCCCn1c(NN)nc2ccccc2c1=O`, the Potency entry was “inactive”. The same measure for `O=C(OC12CC3CC(CC(C3)C1)C2)c1ccc(NCc2cc(O)ccc2O)cc1`: 8.44 µM (active); for `CC1(C)CC2CC(C)(CN2C(S)=Nc2ccccc2)C1` (stereo not drawn): “inactive”; for `Cc1ccc(OCCn2cnc(Cl)c2Cl)cc1`: “inactive”. Then `CC(C)C[C@H](NC(=O)c1[nH]cnc1C(=O)N[C@@H](C)c1ccccc1)C(=O)OCc1ccccc1`, with 35.5 µM (active); and `CC(=O)OC[C@H]1O[C@@H](Oc2cc3ccc(=O)oc3cc2OC(C)=O)[C@H](OC(C)=O)[C@@H](OC(C)=O)[C@@H]1OC(C)=O`, with “inactive”; and `c1cncc(Nc2c3ccccc3nc3ccccc23)c1`, with “inactive”.

Consider `Cc1cc(C)cc(NC(=O)Nc2ccccc2N2CCCCC2)c1`, for which the Potency entry was “inactive”. Then `C=CC[C@@H](CC(=O)N(CCO)Cc1ccccc1)C(=O)N[C@H](COC(=O)[C@@H](CC=C)CC(=O)OC(C)(C)C)Cc1c[nH]c2ccccc12`, with 35.5 µM (active); and `O=C(Nc1nc[nH]n1)c1cccc(S(=O)(=O)N2CCOCC2)c1`, with “inactive”.

Consider `COc1ccc(-c2cc(C(=O)OCC(=O)Nc3cc(C)on3)c3ccccc3n2)cc1OC`, for which the Potency result was “inactive”. Then `CCCc1nc2c(C)cc(Br)cn2c1Cc1ccc(C)cc1`, with 20 µM (active); and `COc1ccc(-n2c(N)c(C(=O)NCc3ccco3)c3nc4ccccc4nc32)cc1OC`, with “inactive”; and `Cc1cccc2cc3c(NC(=O)C(C)(C)C)nn(CC(C)C)c3nc12`, with “inactive”. The same measure for `OC(CN1CCOCC1)(c1ccccc1)c1ccccn1` (stereo not drawn): “inactive”; for `Cc1noc2ncnc(N3CCCC(C(=O)Nc4cccc(C(F)(F)F)c4)C3)c12` (stereo not drawn): 31.6 µM (active); for `CN1CCN(c2nc(-c3ccc(Cl)cc3)nc3ccccc23)CC1`: “inactive”. Then `O=C(O)c1cc2cccc(S(=O)(=O)N3CCCCC3)c2cc1O`, with “inactive”; and `O=S(=O)(c1ccccc1)N1CCN=C1SCc1cccnc1`, with “inactive”. On to `Cc1ccc(NC(=O)Cn2c(O)c(N=NC(=O)c3cc4ccccc4cc3O)c3ccccc32)cc1`, for which the Potency was 8.91 µM (active). As to `O=C1C=CC(=O)N1c1ccc2c(c1)C(NC(=O)C(F)(F)F)c1ccccc1-2` (stereo not drawn), the Potency is 25.1 µM (active).

With `Cc1cc(C)c(S(=O)(=O)NCc2ccc3c(c2)OCO3)c(C)c1`, the Potency entry is “inactive”.

For `N#Cc1nccc2ccc(OCc3ccc(Br)cc3)cc12`, the Potency result was “inactive”.

With `O=C(CCCNC1=NS(=O)(=O)c2ccccc21)Nc1ccc(Cl)cc1`, the Potency result is “inactive”. On to `COc1cc(/C=C2\C(=N)N3N=C(CC(=O)N4CCCCC4)SC3=NC2=O)ccc1O`, for which the Potency entry is “inactive”. Then `C/C(CC(=O)Nc1ccc2c(c1)OCCO2)=N\NC(=O)COc1ccccc1C`, with “inactive”; and `CCOc1ccc(-c2csc(/C(C#N)=C\c3ccc(O)c([N+](=O)[O-])c3)n2)cc1`, with 8.91 µM (active). The same measure for `CC(=O)Nc1ccc2nc3ccccc3nc2c1`: “inactive”; for `CC1=NOC(=O)/C1=C\c1ccc(-c2ccc(Cl)cc2Cl)o1`: 35.5 µM (active). In the case of `CCCSc1nc2c(c(=O)[nH]c(=O)n2C)n1Cc1ccccc1`, the Potency result was “inactive”. Consider `CCc1cc(=O)oc2c(C)c3c(cc12)CN(CCc1ccccc1)CO3`, for which the Potency result is “inactive”. `CCCCCCNC(=O)OC12CN(C(=O)OC(C)C)N(C(=O)OC(C)C)CC1(O)CN(S(=O)(=O)c1ccc(C)cc1)C2` (stereo not drawn): the Potency was 25.1 µM (active). `O=C(Nc1ccc(N2CCN(C(=O)c3ccco3)CC2)cc1)c1cc(Br)ccc1Cl`: the Potency is 35.5 µM (active).

Take `O=C(C[C@H]1C[C@H](C(=O)N2CCCCC2)[C@@]2(CCc3ccccc3)c3[nH]c4ccc(Cl)cc4c3CCN2C1=O)NCCCn1ccnc1`: the Potency was 28.2 µM (active). The same measure for `Brc1ccc(C2=CC(c3ccco3)n3nnnc3N2)cc1` (stereo not drawn): “inactive”; for `CC(C)(C)c1cc2ncnc(N3CCCCC3)c2s1`: “inactive”.

As to `C=CCN1C=C/C(=C\C=C(C#N)C#N)c2ccccc21`, the Potency is 6.7 µM (active). The same measure for `CCCCn1nc(NC(=O)CC)c2cc3cc(OC)ccc3nc21`: “inactive”.

With `COc1ccccc1C1=NC(c2ccccc2)CN1c1ccccc1` (stereo not drawn), the Potency result is “inactive”. Regarding `COc1ccccc1C(CNC(=O)C1COc2ccccc2O1)N1CCCC1` (stereo not drawn), the Potency entry is “inactive”. The same measure for `CCOC(=O)C1=C(C)N=c2s/c(=C/c3ccc(OCC(=O)O)c(OC)c3)c(=O)n2C1c1ccc(Cl)cc1` (stereo not drawn): “inactive”; for `O=C(O)/C=C/c1cn(Cc2ccccc2)nc1-c1cccs1`: “inactive”.

Turning to `CC(=O)Nc1sc(/C(C#N)=C\c2cccc(Cl)c2)nc1-c1ccc(C)cc1`, the Potency result is “inactive”. The same measure for `Cc1cc2cc3c(=O)[nH]c(=O)nc-3n(CC(O)C(O)C(O)CO)c2cc1C` (stereo not drawn): “inactive”; for `CCN(CC)c1ccc2cc(C(=O)NNC(=O)c3ccc(S(=O)(=O)N4CCCCC4)cc3)c(=O)oc2c1`: “inactive”; for `Cc1ccc(C2=CC(c3c(F)cccc3Cl)n3ncnc3N2)cc1C` (stereo not drawn): “inactive”. Then `COc1ccc(CC(=O)Nc2nn(C)c3nc4c(C)cccc4cc23)cc1`, with “inactive”.

As for `CC(NCC(O)COC1CCC(C(C)(C)C)CC1)c1ccccc1` (stereo not drawn), the Potency is 35.5 µM (active). The same measure for `CC(Oc1ccc(Cl)cc1)C(=O)Nc1sccc1C(N)=O` (stereo not drawn): “inactive”.

Regarding `Cc1ccc(NS(=O)(=O)c2ccc(C(=O)N3CCN(c4ncccn4)CC3)cc2)cc1`, the Potency entry was “inactive”. Then `COc1ccccc1NC(=O)c1c(C)nn(-c2ccccc2)c1Cl`, with “inactive”; and `O=C(NCc1ccccc1)c1c(Cl)nc(Cl)c(Cl)c1Cl`, with 39.8 µM (active). Then `CCOc1ccc2c(c1)C(N(CCN1CCOCC1)C(=O)Nc1ccccc1)CC(C)(C)O2` (stereo not drawn), with “inactive”; and `COc1ccc(C(=O)CCN2CCc3cc(OC)c(OC)cc3C2)cc1`, with 26.7 µM (active). In the case of `CC[C@@]1(O)C(=O)OCc2c1cc1n(c2=O)Cc2cc3c(CN(C)C)c(O)ccc3nc2-1`, the Potency entry was “inactive”. Then `COc1ccccc1CNC(=O)Nc1nc(C(N)CCc2ccccc2)cs1` (stereo not drawn), with 39.8 µM (active). Then `COCCN(CCOC)c1cc(C)c(C#N)c2nc3ccccc3n12`, with “inactive”; and `Cc1nn(CCCC(=O)NCc2ccc(F)cc2)c(=O)c2nccn12`, with “inactive”. Then `Cc1ccc(Nc2nc(-c3ccccc3)c(CC(=O)O)s2)cc1`, with “inactive”; and `Cc1c(NC(=O)C(C)OC(=O)c2cccc(S(=O)(=O)N3CCOCC3)c2)c(=O)n(-c2ccccc2)n1C` (stereo not drawn), with “inactive”; and `COc1ccc(CC(N)c2csc(NC(=O)Nc3ccc(C(C)C)cc3)n2)cc1` (stereo not drawn), with 39.8 µM (active).

With `O=C(NC(c1ccc(F)cc1)c1ccc2ccccc2n1)C1CCN(CCOc2ccc(Cl)cc2Cl)CC1` (stereo not drawn), the Potency was 22.4 µM (active). For the compound `O=c1c(O)c(-c2cccs2)oc2ccc(Cl)cc12`, the Potency result was “inactive”. The same measure for `CCOC(=O)Cc1csc(NS(=O)(=O)c2ccc(SC)cc2)n1`: “inactive”. The same measure for `COc1ccc(F)cc1S(=O)(=O)Nc1cccc(-c2ccc(N3CCCCCC3)nn2)c1`: 39.8 µM (active). Turning to `O=c1c2ccccc2nc(/C=C/c2ccc(O)cc2)n1CCc1ccccc1`, the Potency result was “inactive”. Then `CN1CCN(C2Cc3ccccc3Sc3cc(C(F)(F)F)ccc32)CC1` (stereo not drawn), with 39.8 µM (active). Then `Cc1nn(C(=O)CCCC(=O)NCc2ccccc2)c2ccccc12`, with “inactive”; and `O=C(NC1=NCCS1)c1ccc(Cl)c(S(=O)(=O)N2CCOCC2)c1`, with “inactive”; and `N=c1c2c(-c3ccccc3)c(-c3ccccc3)n(Cc3ccccc3)c2ncn1CCCn1ccnc1`, with 35.5 µM (active).

For `Cc1ccc(-c2nc3sc(CCNC(=O)c4ccc(Br)o4)c(C)n3n2)cc1`, the Potency was 35.5 µM (active). Turning to `N#Cc1c(N)n(CCOC(=O)c2cccc([N+](=O)[O-])c2)c2nc3ccccc3nc12`, the Potency result was “inactive”. The same measure for `Cc1ccc2nc3c(cc(C(=O)NCCc4ccccc4)c(=N)n3CCCN3CCOCC3)c(=O)n2c1`: “inactive”; for `O=C(NCc1ccccc1Cl)[C@H]1CCCN1C(=O)[C@H]1CCCN1C(=O)c1cccc2ccccc12`: 10 µM (active).

As for `COc1cc2ccc(=O)oc2c(O[C@@H]2O[C@H](CO)[C@@H](O)[C@H](O)[C@H]2O)c1O`, the Potency entry is “inactive”. Then `COc1cccc2c3c(c(C)nc12)CCN3c1ccccc1`, with “inactive”; and `Cn1c(-c2ccc(F)cc2)cnc1NCc1ccc(F)cc1F`, with “inactive”; and `COCOCCn1cc(CN2CCS(=O)(=O)N(Cc3ccc(-c4ccc(Cl)c(Cl)c4)cc3)C(C)C2=O)nn1` (stereo not drawn), with 22.4 µM (active). The same measure for `CCN1CCc2c(sc(NC(=O)Nc3ccc(Cl)c(Cl)c3)c2C(N)=O)C1`: “inactive”; for `COc1cc2ccc(=O)oc2c(O)c1OCC=C(C)C`: “inactive”.

Take `Cc1ccc2c(Cl)cc(Cl)c(OCC(=O)NC(C)(C)C)c2n1`: the Potency result is “inactive”. Then `COc1ccc(/C=C2\CCc3c2nc2ccccc2c3C(=O)O)cc1OC`, with “inactive”. The same measure for `O=C(O)/C=C/c1nc(-c2ccccc2)n2ccccc12`: “inactive”; for `CCc1nnc(NS(=O)(=O)c2ccc(Nc3ccc([N+](=O)[O-])c4nonc34)cc2)s1`: 17.8 µM (active). Then `CN(C(=O)COC(=O)c1ccc([N+](=O)[O-])cc1N)c1ccccc1`, with “inactive”. As to `Cc1cc(C)c2cc(N)c(Cl)nc2n1`, the Potency entry is “inactive”. The same measure for `O=C(CSC1=NCCN1)NC(c1ccccc1)c1ccccc1`: “inactive”.

Consider `Cc1cccc(C)c1NC(=O)CN(C)C(=O)c1cccc(NS(=O)(=O)c2ccccc2)c1`, for which the Potency result is “inactive”. The same measure for `N#C/C(=C(/O)C(Cl)(Cl)Cl)c1nc2ccccc2[nH]1`: “inactive”; for `COc1ccc2nc(O)c(C(=O)O)cc2c1`: “inactive”. For the compound `N=c1c(C(=O)NC2CCCC2)cc2c(=O)n3ccccc3nc2n1CCCN1CCOCC1`, the Potency result was “inactive”.
